Sampled rows, rich in hits. Any-hit rate of the full collection: about 6%.
D1 antag: antagonists of human D1 dopamine receptor; 360,000 tested, 3.2% active; AID 504652; HEK293 TREx D1 cells, calcium flux, dopamine EC80; hits give low values; P21728; activity change, negative = inhibition, % at 10 µM; in the data active means activity change below about -30%
Target sequence (P21728 whole entry, looked up): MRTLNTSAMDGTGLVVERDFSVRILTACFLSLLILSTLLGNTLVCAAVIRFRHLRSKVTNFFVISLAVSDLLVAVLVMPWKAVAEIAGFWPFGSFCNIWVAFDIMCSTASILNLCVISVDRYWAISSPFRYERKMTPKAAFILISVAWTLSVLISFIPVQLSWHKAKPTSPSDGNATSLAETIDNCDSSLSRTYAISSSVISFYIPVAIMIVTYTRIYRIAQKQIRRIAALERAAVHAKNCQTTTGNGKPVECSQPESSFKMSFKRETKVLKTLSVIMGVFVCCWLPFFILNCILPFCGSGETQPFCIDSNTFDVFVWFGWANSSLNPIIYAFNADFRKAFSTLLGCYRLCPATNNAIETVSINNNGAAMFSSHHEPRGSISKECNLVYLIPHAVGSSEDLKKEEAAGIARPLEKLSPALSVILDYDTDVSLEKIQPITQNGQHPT
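Inducible Hek293 Trex D1 cells (tetracycline, overnight, 30 C). Calcium dye 30–90 min RT. Antagonist mode: EC80 dopamine added after 180 s compound read.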
D3 antag: antagonists of human D3 dopamine receptor; P35462; D3R cells, DiscoveRx beta-arrestin luminescence, antagonist mode; hits give low values; max response, negative = inhibition, %; 360,000 tested, 2.5% active; AID 652054; in the data active means max response below about -50%
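Cells plated overnight at 1500 cells/well, then exposed to library compounds with dopamine controls for 90 minutes at 37 degrees C. DiscoveRx reagent added for 30–60 minutes at room temperature; luminescence read, quantitative HTS format.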
D1 agonist: agonists of human D1 dopamine receptor | P21728 | HEK293 T-REx D1 cells, calcium flux, agonist mode | activation, % at 2 µM | 360,000 tested, 1% active | AID 504660; in the data active means activation above about 30%
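Tetracycline-induced HEK293 TREx D1 cells, force-coupled to calcium signalling, were dye-loaded with a no-wash calcium kit. Compound was pin-added after a 10 s baseline. Fluorescence was read kinetically at 1 cycle/s for 180 s, with calcium rises flagged as agonism.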
DRD3 agonist: D3 dopamine receptor (human) agonism | P35462 | D3R DiscoveRx beta-arrestin cells, luminescence, 90 min | max activation, % | 410,000 tested, 0.58% active; in the data active means max activation above about 30%
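Agonist-mode cell screen: cells plated at 1500/well and incubated overnight at 37 °C, then exposed to library compounds for 90 min at 37 °C. Detection reagent was added for 30–60 min at room temperature, and luminescence was read.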
D1 potentiator: enhances dopamine response at the human D1 receptor | 360,000 tested, 0.036% active | HEK293 TREx D1 cells, calcium flux, dopamine EC20 potentiation | potentiation, % at 10 µM; in the data active means potentiation above about 30%
Numbers stand for hits; 0 = inactive; - = no result given; ! = a repeat was not active.

SMILES	D1 antag	D3 antag	D1 agonist	DRD3 agonist	D1 potentiator
Cc1ccc(S(=O)(=O)N2CCN(C(=O)COC(=O)CCOc3ccccc3C)CC2)cc1	-36.2	0	0	0	0
COc1ccc(CN2CCN(Cc3c[nH]c4ccccc34)CC2)c(OC)c1	-	-73.8	-	0	-
Cc1ccc2c(c1)C(=O)CC(O)(C(F)(F)F)O2 (configuration not stated)	0	0	0	0	0
COc1ccc(C(=O)COC(=O)Cn2c(C)csc2=O)c(OC)c1	-33.3	0	0	0	0
CCC(=O)N1Cc2cc(C(=O)Nc3nccs3)nc(-c3cccc(-c4ccccc4OC)c3)c2[C@@H]1CCO	-	0	-	0	-
COc1cc(-c2nnc(-c3ccncc3)o2)ccc1OCc1ccccc1	0	0	0	81	0
CC(NC(=O)c1ccco1)C(=O)N1CCN(C(c2ccccc2)c2ccccc2)CC1 (configuration not stated)	-32	0	0	0	0
COc1ccc(CCNC(=O)c2ccc(CS(=O)(=O)c3ccc(C)cc3)o2)cc1OC	-31!	0	0	0	0
COc1ccc(C2=NOC(Cn3nc(-c4ccccc4)cc3C(=O)NCc3cccc(Br)c3)C2)cc1 (configuration not stated)	-	0	-	34.3	-
Cc1ccc(NS(=O)(=O)c2ccc(-c3coc(C)n3)cc2)c(Cl)c1	-	0	-	0	-
COc1ccc(OC)c(CNC(=O)Cn2nc(C)c3nn(-c4ccc(Cl)cc4)c(C)c3c2=O)c1	0	-	0	0	0
CCCOc1ccc(C2CC(=O)Nc3c2c(C)nn3-c2nncc(-c3cccc(OC)c3)n2)cc1OC (configuration not stated)	0	-	0	0	0
COC(=O)c1ccc(COc2ccccc2/C=C(\C#N)C(=O)Nc2c(C)cccc2C)cc1	0	0	0	0	0
O=C(CC1=NCCNC(c2ccccc2)C1)c1ccccc1O (configuration not stated)	-41	0	0	0	0
Cc1ccc(N(CC(=O)NC2CCCC2)C(=O)c2ccc(C)s2)cc1	0	0	0	0	0
COc1cc(C(=O)OCCCc2cc3ccccc3c(=O)o2)cc(OC)c1OC	-	0	0	0	0
Cc1cccc(OCc2nc(C#N)c(NCc3ccccc3Cl)o2)c1	0	-	0	0	0
O=C(CSc1nnc(CNc2ccc(F)cc2)o1)N1CCN(C(=O)c2ccco2)CC1	0	0	0	0	0
OC(c1ccccc1)(c1nc(-c2cccc(F)c2)cs1)C(F)(F)F (configuration not stated)	-	0	-	0	-
Cc1cccc(C)c1Nc1c(-c2ccccn2)nc2c(C)cccn12	-48.4	-	0	0	0
CCCCCCCOC(=O)C[N+](C)(C)CCOC1CC2CCC1(C)C2(C)C (configuration not stated)	0	0	131	0	0
COc1ccc(OC)c(C2C(C(=O)N3CCCCC3)=C(C)Nc3nc4ccccc4n32)c1 (configuration not stated)	0	-	0	0	0
O=C(CCCCn1c(=O)c2ccccc2n(CC(=O)Nc2ccc(F)cc2F)c1=O)NCCc1ccccc1	-38	-	0	0	0
O=C(Nc1cccc(-c2nc3ccccc3o2)c1)C(F)(F)F	0	-	0	0	0
CCN1CCN(CCNC(=O)CCc2c(C)c3c(C)nn(-c4ccccc4)c3n(C)c2=O)CC1	-46	0	0	0	0
SMILES	D1 antag	D3 antag	D1 agonist	DRD3 agonist	D1 potentiator
CN(C)CCC(=O)C(Cc1ccccc1)c1ccccc1 (configuration not stated)	-	-112	-	0	-
CCc1ccc(NC(=O)CN2CCN(C3CCCCC3)C(=O)C2=O)cc1	0	-	0	0	0
O[Si](CCCN1CCCCC1)(c1ccc(F)cc1)C1CCCCC1 (configuration not stated)	0	-109.6	0	0	0
CCCSC1=NC2(CCN(C(=O)NC3CCCCC3)CC2)N=C1c1ccc(OC)cc1	0	-	0	0	0
CCN(CC)c1cc2c(cc1F)c(=O)c(S(=O)(=O)c1ccc(OC)cc1)cn2Cc1ccccc1	0	-	0	0	0
COc1ccc(-c2nc(NC(=O)Cn3cnnn3)sc2C)cc1	0	0	0	0	0
O=C(N/N=C/c1ccc(OCc2cnc(Cl)s2)cc1)c1ccncc1	-33	0	0	0	0
COc1ccc(NCC(=O)N2CCCC2)cc1Cl	-30	0	0	0	0
COc1ccc(/C=C2\SC(=S)N(CCC(=O)Nc3ccc(O)cc3)C2=O)cc1	0	0	0	0	0
CN(C)/C=C1\SC(=S)N(c2ccc(F)cc2)C1=O	0	0	0	0	0
N#CC1=C(SCC(=O)c2ccc(Br)cc2)NC2=C(C(=O)CCC2)C1c1ccco1 (configuration not stated)	0	-58.8	0	0	0
C[C@@]12C(=O)OC(=O)[C@]1(C)C1CCC2O1	0	-87	0	0	0
CC(=O)N[C@@H](C=O)[C@@H](O)[C@H](O)[C@H](O)CO	-	-	-	0	-
COc1ccc2c(c1)NC(c1ccc(Cl)cc1)=NC(c1cccs1)=N2	0	-	0	0	0
COC(=O)c1ccc(C(=S)NCC2(N(C)C)CCCCC2)cc1	-30	0	77	0	0
Cc1oc2ccc(O)c(CN(C)Cc3ccccc3)c2c1C(=O)Nc1cccc(Cl)c1C	0	-	0	0	0
O=C(OCCOc1ccc(F)cc1)c1ccc(S(=O)(=O)N2CCCC2)cc1	0	0	0	0	0
CNC(=O)C1CCC(Cn2c(=O)c3sccc3n(CC(=O)NCc3cccc(OC)c3)c2=O)CC1 (configuration not stated)	0	-	0	0	0
COC(=O)c1sc(S(=O)(=O)N2CCCCC2C)c(C(=O)OC)c1C (configuration not stated)	-59	0	0	0	0
COc1ccc(C(=O)C2CCCN(Cc3ccc(C#CCCO)cc3)C2)cc1F (configuration not stated)	-37	0	0	0	0
COc1cc(C2C(C#N)=C(N)N(c3ccc(F)cc3)C3=C2S(=O)(=O)CC3)ccc1O (configuration not stated)	0	0	0	0	0
CC1CCN(C(=O)C(=O)Nc2sc3c(c2C(N)=O)CC(C)(C)OC3)CC1	0	0	0	0	0
COc1ccc(-n2c(=O)[nH]cc(C(=O)N3CCCc4ccccc43)c2=O)cc1	-31	0	0	0	0
O=C1CSC(=S)N1N=Cc1ccc(Cl)s1	-	0	-	0	-
COc1cc(/C=C2\SC(=Nc3ccc(Cl)c(C(=O)O)c3)NC2=O)c(Br)c(Br)c1O	0	0	323.6	0	0
CCOC(=O)C1=NN(C(=O)Cc2ccccc2)C(O)(c2ccc(Cl)cc2)C1 (configuration not stated)	0	0	0	0	0
CCS(=O)(=O)c1ncc(N(Cc2cccc(F)c2)Cc2ccco2)c(C(=O)Nc2ccccc2Cl)n1	0	-	0	0	0
COc1ccc(/C=C/C(=O)Nc2ccc3nc4c(c(Nc5ccc(OC)c(OC)c5)c3c2)CCCC4)cc1	0	-	0	0	0

Bioassay records deposited in PubChem by National Center for Advancing Translational Sciences (NCATS).
